Records with an inconclusive call do not appear. Active and inactive are the calls of the source. The call rests on the fitted dose curve; in most records, active means well fitted inhibition curve with a large enough effect; inconclusive means small, poorly fitted or top-dose-only effect; inactive means no such curve, though single readings can be large or run the other way.

We go through 40 molecules from PubChem BioAssay AID1347414 (National Center for Advancing Translational Sciences (NCATS), 2020).
Potency means the concentration at half of the fitted maximal effect.

This experiment can be described thus: qHTS to identify inhibitors of the type 1 interferon - major histocompatibility complex class I in skeletal muscle: Secondary screen by immunofluorescence. Further: nearly all actives have a fitted effect of over 70% in size. The conditions noted are these: C25cl48 myoblasts, IFN-b induced HLA-ABC immunofluorescence, 24 h; series mostly up to 49.8 µM. From the text: Assay Submitter (PI): Travis B. Kinder Ph.D. & James Inglese Ph.D. Assay Development and Screening Technology Laboratory (ADST) National Center for Advancing Translational Sciences (NCATS), Rockville, MD National Institute of Health (NIH), Bethesda, Maryland Idiopathic inflammatory myopathies, collectively referred to as myositis, are a group of rare autoimmune diseases characterized by skeletal muscle inflammation, weakness, and usually accompanied by systemic pathologies of the skin, lungs, or vasculature. Current immunosuppressive therapies and glucocorticoids are often not curative and are accompanied by harsh side effects, especially in children with juvenile myositis. We initiated a drug repurposing and development program to identify more targeted, less toxic therapeutics to treat myositis. Although its cause is not known, muscle from a subset of patients have an abundance of the inflammatory type 1 interferon (IFN) and a down-stream product major histocompatibility complex class I (MHC class I), which are both thought to contribute to damage and weakness. We conducted quantitative high throughput screening (qHTS) on 6,576 compounds (4,679 unique) through a series of cell-based assays to identify those that inhibit the IFN-stimulated expression of MHC class I in muscle precursor cells (myoblasts). The compound identification and evaluation strategy utilized a primary screen with reporter-tagged MHC class I in genome-engineered myoblasts, ATP content counter screen for viability, HLA-ABC immunofluorescence secondary screen, and HLA-B RT-qPCR tertiary screen. To verify activity of compounds identified by qHTS in HLA-B HiBit reporter cells, compounds were assayed by high throughput HLA-ABC immunofluorescence. Briefly, 216 compounds identified from primary and counter screening as inhibitory with minimal cytotoxicity were dispensed into black/clear bottom […] using acoustic dispensing in an 11-point, 1:3 titration with a high final concentration of 50 uM. Normal immortalized human myoblasts C25cl48 were added to the plates with 4.0 ng/ml human IFN-beta for 24 hours, fixed, stained by immunofluorescence for HLA-ABC protein, nuclei, and cell body, and analyzed by laser scanning cytometry as described by Auld et al., 2006. References: Auld DS, Johnson RL, Zhang Y, Veith H, Jadhav A, Yasgar A, Simeonov A, Zheng W, Martinez ED, Westwick JK, Austin CP, Inglese J. 2006. Fluorescent protein-based cellular assays analyzed by laser-scanning microplate cytometry in 1536-well plate format. Methods Enzymol 414:566-89. doi:10.1016/S0076-6879(06)14029-X
PROTOCOL TABLE (as described by Inglese et al., 2007) SEQUENCE No. (e.g., 1, 2, 3, etc.); […] (e.g., Cells, Incubation, Reagent, etc.); VALUE; DESCRIPTION 0; Compounds; 25 nl; Follow-up compounds dispensed at 25 nl/well with Labcyte Echo 655 acoustic dispenser in triplicate Aurora ChemLib 1536K black/clear bottom, low base, TC 1536-well plates (00019324). Also dispensed 25 nl/well DMSO control, ruxolitinib IFN-b inhibitor control titration, and digitonin cytotoxic control 1a; Cells; 5 uL; Multidrop Combi (Thermo Scientific) to seed 125 cells/well into eight plates in 5 ul/well of iHSKM growth medium (GM) without dexamethasone into columns 1+2. Add metal lids with gas-exchange holes 1b; Cells; 5 uL; Multidrop Combi (Thermo Scientific) to seed 125 cells/well into eight plates in 5 ul/well of iHSKM GM without dexamethasone + 4 ng/ml IFN-b into columns 3 - 48. […]
Background: Quantitative high-throughput screening tests each substance at several concentrations.
Turning to `CN1CCN(c2cccc(Nc3nc4c(-c5ccc(S(C)(=O)=O)cc5)cccn4n3)c2)CC1`, the Potency was 1820 nM (active).

With `CN(C)Cc1c(C(=O)NCCOc2ccc(C(=O)NO)cc2)oc2ccccc12`, the Potency was 162 nM (active). For `COc1ccc(F)c(F)c1C(=O)c1cnc(NC2CCN(S(C)(=O)=O)CC2)nc1N`, the Potency was 914 nM (active). In the case of `CC(/C=C/C(=O)NO)=C\[C@@H](C)C(=O)c1ccc(N(C)C)cc1` it was 204 nM (active); in that of `CN(C)c1ccc(C(=O)NCCCCCCC(=O)NO)cc1`, 647 nM (active). As to `CCCCC(=O)O[C@]1(C(=O)CO)[C@@H](C)C[C@H]2[C@@H]3CCC4=CC(=O)C=C[C@]4(C)[C@@]3(F)[C@@H](O)C[C@@]21C`, the Potency result is “inactive”. Turning to `C[C@H]1C[C@@H]2[C@H]([C@@H](O)C[C@@]3(C)[C@H]2CC[C@]3(O)C(=O)CO)[C@@]2(C)C=CC(=O)C=C12`, the Potency result was “inactive”. As for `COc1cc(Nc2ncc(F)c(Nc3ccc4c(n3)NC(=O)C(C)(C)O4)n2)cc(OC)c1OC`, the Potency entry is “inactive”. In the case of `O=C(/C=C/C#Cc1cccc(NS(=O)(=O)c2ccccc2)c1)NO` it was 1450 nM (active). As to `N#CCNC(=O)c1ccc(-c2ccnc(Nc3ccc(N4CCOCC4)cc3)n2)cc1`, the Potency is 1620 nM (active).

Consider `CCNC(=O)c1noc(-c2cc(C(C)C)c(O)cc2O)c1-c1ccc(CN2CCOCC2)cc1`, for which the Potency result was “inactive”. In the case of `COCCN1CCN(Cc2ccc(-c3n[nH]c4c3C(=O)c3c(NC(=O)NN5CCOCC5)cccc3-4)cc2)CC1` it was 51.4 nM (active). As for `NC(=O)c1cnc2[nH]ccc2c1NC1C2CC3C[C@H]1CC(O)(C3)C2` (stereo not given in full), the Potency is 458 nM (active). With `O=C(/C=C/c1ccc(CN(CCO)CCc2c[nH]c3ccccc23)cc1)NO`, the Potency is 36.4 nM (active). For `CN1CCC(c2c(O)cc(O)c3c(=O)cc(-c4ccccc4Cl)oc23)C1CO` (stereo not given), the Potency is 408 nM (active). Regarding `COc1cccc2c1C(=O)c1c(O)c3c(c(O)c1C2=O)C[C@@](O)(C(=O)CO)C[C@@H]3O[C@H]1C[C@H](N)[C@H](O)[C@H](C)O1`, the Potency was 230 nM (active). As to `O=C1Nc2nc(-c3c(O)cccc3OCC3CC3)cc([C@@H]3CCCNC3)c2CO1`, the Potency was 4580 nM (active).

`CC(C)C[C@H](NC(=O)[C@H](CCc1ccccc1)NC(=O)CN1CCOCC1)C(=O)N[C@@H](Cc1ccccc1)C(=O)N[C@@H](CC(C)C)C(=O)[C@@]1(C)CO1`: the Potency is 64.7 nM (active). With `CC(C)CC(=O)Nc1n[nH]c2c1CN(C(=O)C1CCN(C)CC1)C2(C)C`, the Potency was 230 nM (active). In the case of `COc1cccc2c1C(=O)c1c(O)c3c(c(O)c1C2=O)C[C@@](O)(C(C)=O)C[C@@H]3O[C@H]1C[C@H](N)[C@H](O)[C@H](C)O1` it was 458 nM (active).

As to `Cc1[nH]nc2ccc(-c3cncc(OC[C@@H](N)Cc4ccccc4)c3)cc12`, the Potency is 726 nM (active). For the molecule `Cc1cc2c(cc1CC(=O)c1sccc1S(=O)(=O)Nc1onc(C)c1Cl)OCO2`, the Potency entry was “inactive”.

With `CS(=O)(=O)N1CCC(NC(=O)c2[nH]ncc2NC(=O)c2c(Cl)cccc2Cl)CC1`, the Potency was 1450 nM (active).

As to `Fc1ccc(CNc2ncnc3ccc(F)cc23)cc1`, the Potency entry was “inactive”.

On to `O=C(/C=C\n1cnc(-c2cc(C(F)(F)F)cc(C(F)(F)F)c2)n1)NNc1cnccn1`, for which the Potency was 324 nM (active). In the case of `CNC(=O)c1ccc(Nc2ncc(C(F)(F)F)c(NCc3nccnc3N(C)S(C)(=O)=O)n2)cc1`, the Potency was 6470 nM (active). `CCc1c(-c2ccccc2C)nc2c(C#N)c[nH]n2c1=O`: the Potency entry is “inactive”. In the case of `COC1CC(C(=O)c2ccc3c(N)ncc(-c4ccc(-c5cnn(C)c5)cc4)c3n2)C1` (stereo not given) it was “inactive”.

As for `C[C@]12C=CC(=O)C=C1CC[C@H]1[C@@H]3C[C@@H](O)[C@](O)(C(=O)CO)[C@@]3(C)C[C@H](O)[C@@]12F`, the Potency result is “inactive”. As to `Cn1cc(-c2ccc(-c3cncc(Cl)c3N3CCC4(CCNC4=O)CC3)cc2)cn1`, the Potency entry was “inactive”. Regarding `CCN(CC)Cc1ccc2cc(COC(=O)Nc3ccc(C(=O)NO)cc3)ccc2c1`, the Potency is 258 nM (active).

Take `CCOC(=O)C1=C(C)NC2=C(C(=O)CC(C)(C)C2)C1c1ccc(-c2ccccc2)cc1` (stereo not given): the Potency entry was “inactive”. For the molecule `COc1cc(F)ccc1-c1ncnc(Nc2cccc(CS(C)(=N)=O)c2)n1` (stereo not given), the Potency was 814 nM (active). Take `Nc1ccccc1NC(=O)c1ccc(CNc2nccc(-c3cccnc3)n2)cc1`: the Potency was 3240 nM (active). `CN1CCN(C(=O)c2ccc3cc(CCNc4ncnc5ccc(C#N)cc45)ccc3c2)CC1`: the Potency result was “inactive”. Regarding `COC(=O)N[C@@H](C)CNc1nccc(-c2cn(C(C)C)nc2-c2cc(Cl)cc(NS(C)(=O)=O)c2F)n1`, the Potency entry is “inactive”. On to `CCOc1cc2ncc(C#N)c(Nc3ccc(F)c(Cl)c3)c2cc1NC(=O)/C=C/CN(C)C`, for which the Potency was 4580 nM (active). `CC1(C)CC(=O)c2c(C(F)(F)F)nn(-c3ccc(C(N)=O)c(NC4CCC(O)CC4)c3)c2C1` (stereo not given): the Potency was 32.4 nM (active). Next, `CCC(=C/[C@H](C)C/C=C/C(C)=C/[C@@H](C)C(=O)[C@@H](C)[C@H](O)[C@@H](C)C/C(C)=C/C(=O)O)/C=C/[C@@H]1OC(=O)C=C[C@@H]1C`: “inactive”; `Cc1ccc(C(=O)Nc2ccc(CN3CCN(C)CC3)c(C(F)(F)F)c2)cc1C#Cc1cnc2[nH]ncc2c1`: 726 nM (active).
